Screening results deposited in PubChem by National Center for Advancing Translational Sciences (NCATS).
Shown are actives, neighbours in structure and some others; about 17% of the full set was active somewhere.
TDP1 cell CPT: DT40-hTDP1 cell growth loss with CPT. chicken DT40 Tdp1-/-;hTDP1 cells + 20 nM CPT, ATP luminescence, 48 h. Potency, µM (doses to about 46.2 µM), actives largely listed as inhibitors. actives 12% (n = 420,000); also: nearly all actives have a fitted effect of over 55% in size
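Chicken DT40 Tdp1-/- cells complemented with human TDP1, 400 cells/well, exposed to compounds plus 20 nM camptothecin for at least 48 h at 37 C; viability read as ATP content by CellTiter-Glo luminescence.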
TGFb SMAD3 inh: inhibitors of TGF-b signaling. actives 1.2% (n = 410,000). HepG2 CAGA-GFP TGF-b/SMAD3 reporter, GFP fluorescence, 18 h; TGF-beta stimulated, 500 pg/mL final. Potency, µM (top dose mostly 46.1 µM), most hits filed as inhibitors; also: nearly all actives have a fitted effect of over 65% in size
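Cell-based qHTS in HEPG2 carrying a CAGA-GFP Smad reporter; compounds added before 500 pg/mL final TGF-beta, 18 h incubation at 37 degrees C, GFP fluorescence quantified per cell by imaging cytometry.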
HT1080 IDH1KD tx: toxicity to HT-1080 IDH1 knockdown cells (counter line) | HT-1080 IDH1 knockdown viability, ATP luminescence, 48 h | Potency, µM (highest dose often 46.1 µM), hits mostly cytotoxic | actives 2% (n = 360,000)
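HT-1080-IDH1KD cells (IDH1 knocked down), 750/well in RPMI with 5% FBS, treated with compound 48 h at 37 degrees C. Viability by CellTiter-Glo luminescence, normalised to DMSO and no-cell wells; concentration-response curves classed.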
HT1080NT lethal: kills 2HG-producing HT-1080-NT fibrosarcoma cells. HT-1080-NT fibrosarcoma viability, CellTiter-Glo ATP luminescence, 48 h. AID 686970. Potency, µM (series often up to 46.1 µM), usual class: cytotoxic. actives 1.6% (n = 360,000);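 also: NT is the 2HG producing partner of a matched IDH1 knockdown line; nearly all actives have a fitted effect of over 55% in size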
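750 cells/well, RPMI + 5% FBS; 2 h settle, compound pin-transfer, 48 h at 37 degrees C. CellTiter-Glo 10 min RT, luminescence. Normalized to DMSO and media-only wells.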
HepG2 viability: kills HepG2 cells in TGF-b inhibitor counter-screen. Potency, µM (top dose mostly 46.1 µM), actives largely listed as cytotoxic. actives 0.76% (n = 410,000). AID 588856. HepG2 CAGA-GFP viability, ATP luminescence, 18 h
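CellTiter-Glo luminescence gave cytotoxicity after 18 hours at 37 degrees C. The cells were HepG2 CAGA-GFP in 1% FBS DMEM, stimulated with 500 pg/mL TGF-beta after compound addition. %Activity was normalised to no-cell wells (complete cell-killing) and DMSO (no toxicity), and curves were fitted and classified.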
DT40 TDP1 no CPT: qHTS for Inhibitors of human tyrosyl-DNA phosphodiesterase 1 (TDP1): qHTS in cells in absence of CPT; DT40 Tdp1-/- hTDP1 cells, no CPT, ATP luminescence, 48 h; Potency, µM (top dose mostly 46.2 µM), hits mostly inhibitors; actives 15% (n = 420,000); AID 686978, 2013; also: nearly all actives have a fitted effect of over 55% in size
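Readout: luminescence from CellTiter-Glo after 30 min in the dark at RT. Cells: DT40 Tdp1-/- with stable hTDP1, 400/well. Exposure: compounds alone, ≥48 hr, 37 °C.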
A number is an active result; - = inactive; ? = inconclusive; . = not tested or not shown; [ ] = another dose, or the depositor's remark. Calls follow the shape of the dose curve; as a rule, active = well fitted curve in the direction sought with a large enough effect; inconclusive = small, poorly fitted or top-dose-only effect, or another doubt; inactive = no such curve, though single readings can be large; an effect the other way counts as inactive or inconclusive.

SMILES	TDP1 cell CPT	TGFb SMAD3 inh	HT1080 IDH1KD tx	HT1080NT lethal	HepG2 viability	DT40 TDP1 no CPT
CCc1ccc(-c2nc(CN3CCCC(C(=O)N4CCN(c5cc(Cl)ccc5C)CC4)C3)c(C)o2)cc1 (centres undefined)	6.5µM	?	.	.	-	3.3µM
COc1ccc(OC)c(NC(=O)C2CCCN(S(=O)(=O)c3cccc4nsnc34)C2)c1 (centres undefined)	16.4µM	-	?	-	12.6µM	16.4µM
CCCCc1ccc(Nc2nc(CCC)cc(=O)[nH]2)cc1	?	?	?	20.6µM	-	16.4µM
CCc1noc(C)c1C(=O)N1CCC(CCC(=O)Nc2cccc(OC)c2)CC1	9.2µM	-	-	-	-	8.2µM
COCCNc1nc2cc(-c3ccsc3)sc2c(=O)n1C	?	-	-	-	-	-
O=C(c1ccc(Cl)cc1)c1ccc(OCC(O)CN2CCOCC2)cc1 (centres undefined)	23µM	-	-	-	-	16µM
COc1ccc(C2CC(c3cccs3)=NN2S(=O)(=O)c2ccc(C)cc2)cc1 (centres undefined)	23µM	-	-	-	-	23µM
Cc1ccc(-c2nc3cnccn3c2Nc2ccc(C(C)C)cc2)o1	?	.	-	-	.	10µM
CC1CCCCN1CCNC(=O)c1cc2c(-c3ccccc3F)nn(C)c2s1 (centres undefined)	?	-	-	-	-	?
CC(C)C1C(=O)N(Cc2cn(CC3CCCCC3)nn2)CCS(=O)(=O)N1Cc1ccc(-c2ccc(Cl)nc2)cc1 (centres undefined)	14.6µM	?	?	?	-	10.3µM
COc1ccc(C(=O)Nc2ccc(-c3nc4ncccc4o3)cc2C)cc1Br	10µM	-	.	.	-	?
CCCCC(=O)N1CC(=O)Nc2ccc(F)cc2C1c1ccccc1 (centres undefined)	-	-	-	-	-	-
O=C(CN1CCOCC1)Nc1ccccc1Sc1ccccc1	-	-	-	-	-	-
CC(C)N(Cc1nc(-c2ccc(Cl)cc2)no1)C(=O)C(c1ccccc1)c1ccccc1	?	-	-	-	-	?
Cc1ccc2c(c1)c(=O)c1ccccc1n2CCCC(=O)Nc1cc(Cl)ccc1C	?	-	.	.	-	16µM
Cc1cccc(N/N=C/c2ccccc2O)c1	-	?	?	?	-	-
Cc1cccc(NC(=O)CSc2ccc(-c3ccccn3)nn2)c1C	-	?	-	-	-	?
Nc1nc(Cl)nc2c1ncn2[C@@H]1O[C@H](CO)[C@@H](O)[C@@H]1F	0.0021µM	.	.	.	.	0.0021µM
C=CCSC(=C(C#N)C#N)c1cc2c([nH]1)CCCC2	10.3µM	?	16.4µM	16.4µM	-	11.6µM
CCCCNC(=O)C1(C)CCCCN1C(=O)c1ccc(C)c(F)c1 (centres undefined)	-	-	-	-	-	-
COc1cc2ccc(C(C)=NNC(N)=S)cc2cc1OC	?	?	-	-	-	15µM
Cc1ccc(S(=O)(=O)/N=C(\N)Nc2nc(C)c3cc(C)c(C)cc3n2)cc1	23µM	-	-	-	-	?
CC1CN(C(=O)CCC(=O)N2CCCCC2)c2cc(Cl)ccc2O1 (centres undefined)	-	-	-	-	-	-
CC[C@H](C)NC(=O)c1ccc(Cn2c(=S)[nH]c3c([nH]c4ccc(OC)cc43)c2=O)cc1	?	-	-	-	-	-
Cc1cccc(-c2noc(CN(C(=O)c3ccccc3Cl)C(C)C)n2)c1	?	-	.	.	-	?
SMILES	TDP1 cell CPT	TGFb SMAD3 inh	HT1080 IDH1KD tx	HT1080NT lethal	HepG2 viability	DT40 TDP1 no CPT
COc1cc(-c2nnc(SCc3ccccc3Cl)o2)cc(OC)c1OC	?	-	-	-	-	?
C[C@H](CO)N1C[C@H](C)[C@@H](CN(C)S(=O)(=O)c2cn(C)cn2)Oc2cc(Br)ccc2S1(=O)=O	-	-	-	-	-	?
CC/C(=N\NC(=O)CCC(=O)NCc1ccccc1)c1ccc(O)cc1	2.91µM	-	-	-	-	4.11µM
CSc1cccc(NC(=S)N(CCCN2CCCC2)Cc2cccn2Cc2ccc(Cl)cc2)c1	?	?	?	18µM	-	9.2µM
CCN1C(=O)[C@H]2[C@@H](c3ccc(-c4ccc(F)cc4)cc3)N3CCCC[C@@]3(C(=O)OC)[C@H]2C1=O	?	?	-	-	-	?
COc1ccccc1OCCCOc1cccc(/C=C2\SC(=O)NC2=O)c1	?	-	?	?	-	?
COc1cccc(C2NC(=O)NC(C)=C2C(=O)Nc2cccc(C)c2C)c1 (centres undefined)	-	-	-	-	-	-
O=C(Cn1nc(N2CCN(c3ccccc3)CC2)ccc1=O)NCc1ccccc1F	-	-	.	.	-	?
CCCCNC(=O)C1(C)CCCCN1C(=O)c1ccc2sccc2c1 (centres undefined)	?	-	-	-	-	16.4µM
Cc1cc2ccccc2n2c(SCC(=O)Nc3ccc(S(=O)(=O)N4CCC(C)CC4)cc3)nnc12	29.1µM	?	-	-	-	23.1µM
CCc1ccc(-n2c(SCc3cccc(F)c3)nc3[nH]ncc3c2=O)cc1	21µM	?	.	.	20µM	16µM
CCCCn1c(NC(=O)c2ccccc2)c(C#N)c2nc3ccccc3nc21	26µM	?	?	8.9µM	-	18µM
Cc1ccc(C)c(NC(=O)CSc2nc(=O)n(CCN(C)C)c3c2CCC3)c1	-	-	.	.	-	-
Cc1ccc(C2CC(c3cccs3)=NN2S(=O)(=O)c2ccc(C)cc2)cc1 (centres undefined)	21µM	-	-	-	-	23µM
COc1ccc(C(CNC(=O)c2cccc(N(C)C)c2)N2CCCC2)cc1 (centres undefined)	23µM	-	-	-	-	?
O=C(/C=C/c1cn(CC(O)CN2CCCCCC2)c2ccccc12)c1ccccc1 (centres undefined)	?	?	.	.	-	23µM
